Source: PubChem BioAssay AID504708 (Sanford-Burnham Center for Chemical Genomics, 2011)
This is one part of the list. Calls of active or inactive are those of the source.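 How the source made its calls: active means inhibition at or below a set negative limit, negative inhibition meaning the enzyme was activated; inactive means the rest.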

The molecules below were run against Hexokinase HKDC1 (Homo sapiens) (UniProt Q2TB90) (assay: compounds raising human HKDC1 activity – biochemical, single concentration, confirmation (AID 504708)). Conditions: recombinant HKDC1, G6PDH/diaphorase resazurin fluorescence; at 20 µM; hits give low values.
Chain of Hexokinase HKDC1 (Homo sapiens) (Q2TB90 whole entry, looked up): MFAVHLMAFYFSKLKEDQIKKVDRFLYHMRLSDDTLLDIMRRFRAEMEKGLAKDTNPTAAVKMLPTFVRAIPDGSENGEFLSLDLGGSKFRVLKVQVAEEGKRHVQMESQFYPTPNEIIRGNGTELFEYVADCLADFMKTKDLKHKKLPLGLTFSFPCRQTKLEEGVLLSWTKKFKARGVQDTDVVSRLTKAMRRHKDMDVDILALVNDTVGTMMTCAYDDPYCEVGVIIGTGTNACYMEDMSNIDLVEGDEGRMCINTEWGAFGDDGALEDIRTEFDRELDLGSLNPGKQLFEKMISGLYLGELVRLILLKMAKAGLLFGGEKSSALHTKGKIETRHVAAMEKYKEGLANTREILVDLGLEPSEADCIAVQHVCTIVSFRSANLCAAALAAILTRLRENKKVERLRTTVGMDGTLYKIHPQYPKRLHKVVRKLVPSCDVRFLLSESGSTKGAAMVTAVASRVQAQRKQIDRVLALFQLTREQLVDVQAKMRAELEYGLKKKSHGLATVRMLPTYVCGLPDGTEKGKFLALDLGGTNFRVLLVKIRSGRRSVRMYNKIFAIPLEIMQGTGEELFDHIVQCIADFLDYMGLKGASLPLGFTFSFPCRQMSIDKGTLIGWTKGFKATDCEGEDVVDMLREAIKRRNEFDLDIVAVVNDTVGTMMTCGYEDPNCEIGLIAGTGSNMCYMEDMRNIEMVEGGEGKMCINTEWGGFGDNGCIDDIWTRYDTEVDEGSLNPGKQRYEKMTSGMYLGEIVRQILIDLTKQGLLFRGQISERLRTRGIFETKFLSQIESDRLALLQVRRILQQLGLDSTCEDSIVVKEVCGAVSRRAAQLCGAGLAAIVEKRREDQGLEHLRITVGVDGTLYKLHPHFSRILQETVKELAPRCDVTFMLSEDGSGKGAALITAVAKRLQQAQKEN

inhibition, inactive:
O=C(Nc1ccccc1Cl)/C(Cl)=C(\Cl)S(=O)c1ccccc1 (stereo not given) -5.2%
COc1ccc(NC(=O)CSc2ccc(-c3ccco3)nn2)c(OC)c1 70.8%
O=C1C(Cl)=C(Oc2ccccc2)C(=O)c2ccccc21 77.7%
COc1ccc2c(c1)c(=Cc1ccc(N(C)C)cc1)c1cc(-c3ccccc3)[n+](C)n12 31.2%
CN1c2ccc(C=O)c3c(C=O)ccc(c23)N(C)C1(C)C 61.2%
COc1ccc(C(CCN(Cc2ccc(OC)c(OC)c2)C(=O)CCl)c2ccccc2)cc1 (stereo not given) 17.4%
CCC(=C/c1sc2ccc3ccccc3c2[n+]1C)/C=C1\Sc2ccc3ccccc3c2N1C 24.1%
O=C(NC1=CC(=O)c2ccccc2C1=O)c1ccccc1 69.9%
Cc1cc(C(=O)CCl)c(C)n1CC1COc2ccccc2O1 (stereo not given) 11%
CCOC(=O)CSc1nc2ccc(C)cc2n2cnnc12 63.8%
COC(=O)c1ccc(NCc2cc(O)ccc2O)cc1 65.1%
CC(=O)N(C1=C(Cl)C(=O)c2ccccc2C1=O)c1ccc(C(=O)O)cc1 64.4%
CC(C)(C)Nc1c(N)c(=O)oc2ccccc12 -27.1%
CCOc1cc(/C=N/n2cnnc2)c(Br)cc1O 28.4%
COCCNC(=O)Nc1ccc2nc(-c3ccco3)c(-c3ccco3)nc2c1 -20.8%
O=c1[nH]c2ccccc2n2c(-c3ccccc3)nnc12 58.5%
Nc1ccc2nc3c(=O)[nH]c(=S)[nH]c3nc2c1 -3.17%
COc1ccc(N(CC(=O)N/N=C/c2cccc3c2OCCO3)S(=O)(=O)c2ccc(NC(C)=O)cc2)cc1 19.1%
O=C(c1cccnc1)N(c1cc2sc(=O)oc2c2ccccc12)S(=O)(=O)c1ccccc1 -5%
Cc1ccc(C(=O)O)cc1-c1ccc(/C=C2\SC(=O)N(CC(=O)Nc3ccc4c(c3)OCO4)C2=O)o1 13.9%
O=c1ccc2c(-c3ccccc3S(=O)(=O)O)c3ccc(O)c(O)c3oc-2c1O 14.4%
Cc1ccc(Nc2nc(-c3sc(NC(=O)c4ccccc4)nc3C)cs2)cc1 12.1%
O=C(CSc1n[nH]c(-c2cccnc2)n1)Nc1ccnc2ccccc12 46%
CCOC(=O)C1=C(c2ccc(OC)cc2)C(=O)c2ccccc2C1=O 75%
CCn1cc(C(=O)NCc2ccc3c(c2)OCO3)c2cc(OC)c(OC)cc2c1=O 45.9%
CCc1ccc2c(c1)C1(NN=C(c3ccccc3)S1)C(=O)N2 (stereo not given) -13.6%
O=S(=O)(Nc1ccc(O)c2ccccc12)c1ccc(OC(F)(F)F)cc1 19.8%
Cc1ccc(N(Cc2cc(=O)[nH]c3ccccc23)C(=O)CCl)cc1 34.5%
CCCc1nc2oc3c(OCC)ncnc3c2c2c1COC(C)(C)C2 14.9%

inhibition, active:
Clc1cccc(N=C2NN=C(c3ccc4c(c3)OCCO4)CS2)c1 -99.6%
O=C(CSc1cccc2cccnc12)N/N=C/c1cccnc1 -46.6%
CC(=O)/C(=N\Nc1ccc(Cl)cc1Cl)Sc1cccc2cccnc12 -44.8%
Cc1cc(C2=NNC(=Nc3ccc(S(=O)(=O)N4CCOCC4)cc3)SC2)c(C)n1CC1CCCO1 (stereo not given) -55.8%
Cc1ccc2oc(=O)c3cnn(CC(=O)N4CCCCCC4)c3c2c1 -63.5%
C[N+](C)(CCCCCC[N+](C)(C)CCCN1C(=O)c2cccc3cccc(c23)C1=O)CCCN1C(=O)c2cccc3cccc(c23)C1=O -82%
